This is a sample that favours compounds with a hit; in the whole collection about 3.5% have one here.
TEAD-YAP inh = TEAD-YAP interaction inhibition, primary screen, TEAD-YAP interaction inhibitor project, luminescence, HEK-TIYL cells; TEAD-Gal4/YAP UAS-luciferase luminescence; inhibition, % at 9.12 µM; actives 1.4% (n = 640,000); AID 1259422, 2018; in the data active = inhibition above about 32%;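 note: 0% = median of test compound wells and 100% = reference inhibitor wells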
MITF inh = MITF inhibitors, primary screen, biochemical, AlphaScreen, human; AID 1259374, 2018; actives 0.91% (n = 650,000); inhibition, % at 2.6 µM; Microphthalmia-associated transcription factor (Homo sapiens), O75030; AlphaScreen MITF homodimerization, bead proximity signal; in the data active = inhibition above about 50%;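 note: 0% = vehicle wells with protein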
FBW7 act = FBW7 E3 ligase activators, primary screen, biochemical, AlphaScreen, human; F-box/WD repeat-containing protein 7 (Homo sapiens), Q969H0; AlphaScreen FBW7–phospho-cyclin E peptide binding, activator screen; normalized activity (activation), % at 26.1 µM; actives 0.13% (n = 650,000); AID 1259310, 2017; in the data active = normalized activity above about 1.9%;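 note: purified mutant Fbw7 with reduced substrate affinity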
Target sequence (Q969H0 whole entry, looked up): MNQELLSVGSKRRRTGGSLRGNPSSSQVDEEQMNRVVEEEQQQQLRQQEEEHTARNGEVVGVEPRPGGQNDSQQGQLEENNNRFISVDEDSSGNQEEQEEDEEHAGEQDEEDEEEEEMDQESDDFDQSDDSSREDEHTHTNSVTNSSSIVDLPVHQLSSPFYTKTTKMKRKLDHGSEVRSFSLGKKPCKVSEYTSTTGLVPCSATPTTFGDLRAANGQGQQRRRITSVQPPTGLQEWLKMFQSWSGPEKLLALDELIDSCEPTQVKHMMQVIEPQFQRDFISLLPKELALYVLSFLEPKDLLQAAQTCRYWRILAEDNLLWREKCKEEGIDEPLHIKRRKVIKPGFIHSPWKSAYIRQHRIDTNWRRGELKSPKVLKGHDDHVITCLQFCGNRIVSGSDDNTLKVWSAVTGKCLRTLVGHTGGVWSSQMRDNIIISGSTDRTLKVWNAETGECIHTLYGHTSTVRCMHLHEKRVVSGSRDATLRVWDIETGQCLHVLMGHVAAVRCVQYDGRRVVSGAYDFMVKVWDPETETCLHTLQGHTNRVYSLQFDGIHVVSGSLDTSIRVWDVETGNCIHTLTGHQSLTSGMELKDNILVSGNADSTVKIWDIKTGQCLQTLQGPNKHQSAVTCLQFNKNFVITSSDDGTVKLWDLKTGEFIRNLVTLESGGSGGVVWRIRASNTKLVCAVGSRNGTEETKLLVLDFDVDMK
GPR151 ag = activators of human GPR151, primary screen, cell-based, PathHunter beta-arrestin, luminescence; G-protein coupled receptor 151 (Homo sapiens), Q8TDV0; PathHunter beta-arrestin GPR151 cells; activation, % at 11.2 µM; actives 1% (n = 650,000); AID 1508602, 2020; in the data active = activation above about 4.9%;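 note: 0% = median of compound wells and 100% = cells with positive control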
GPR151 conf act = GPR151 activators, triplicate retest, confirmation, cell-based, PathHunter beta-arrestin, luminescence | shares compounds with GPR151 ag | GPR151 PathHunter beta-arrestin cells, 90 min; % of EA-reagent control over plate median | activation, % at 11.2 µM | 6,700 tested, under 10 active;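 active = mean percent activation across replicates above the confirmation screen cutoff of 4.91%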
GPR119 counter = GPR119 activators in beta-arrestin cells, counter-screen for GPR151 activator project, cell-based, PathHunter beta-arrestin, luminescence, triplicate | shares compounds with GPR151 ag | actives 0.3% (n = 6,700) | activation, % at 11.2 µM | 90 min; 0 = compound-well median, 100 = enzyme-acceptor control;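 active = mean percent activation in the counterscreen above 29.09%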;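 note: counterscreen on off-target GPR119 to flag nonselective hits from the GPR151 activator screen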
* hit, by the source's call; nt = not tested or not shown; ! = repeats disagree.

SMILES	TEAD-YAP inh	MITF inh	FBW7 act	GPR151 ag	GPR151 conf act	GPR119 counter
COCCn1c(SCC(=O)N2CC(=O)Nc3ccccc32)nnc1-c1ccoc1C	-13.9	0.2	0.1	7.6*	1.4	5.0
CC(=O)NCC1CCC2(CCN(Cc3ccc4ccccc4c3)CC2)O1 (stereo unspecified)	-7.2	-5.4	-0.3	-0.3	nt	nt
CCN(C)c1nc2nonc2nc1NC1CCCC1	5.2	-11.4	0.0	5.2*	1.1	-1.6
COc1ccc(OC)c(NC(=O)CSc2nc3n[nH]c(C)c3c(=N)n2-c2cc(Cl)ccc2C)c1	0.2	7.0	0.0	11.8*	0.0	-0.1
O=S(=O)(NCC(c1ccc2c(c1)OCO2)N1CCOCC1)c1ccc2c(c1)OCCO2 (stereo unspecified)	-6.1	3.9	-0.3	1.4	nt	nt
CC(=O)Nc1cccc(NC(=O)COc2cccc3ccc(N4CCCC4)nc23)c1	31.0	18.6	0.2	5.3*	-0.4	7.4
CN(Cc1ccccc1)C1(O)C(=O)Nc2ccc([N+](=O)[O-])cc21 (stereo unspecified)	5.0	-3.7	0.0	12.2*	-0.6	10.1
Cc1ccc(NS(=O)(=O)c2ccc(NC=O)cc2)cc1C	15.0	4.5	0.5	5.8*	0.0	-2.5
COc1cc(OC)cc(C(=O)N2CCN(Cc3ccc4ccccc4c3)CC2)c1	5.9	38.7	0.4	-1.9	nt	nt
O=C(Nc1cccc(-c2nc3ccccc3s2)c1)C12CC3CC(CC(C3)C1)C2	-5.4	-12.9	-0.2	5.5*	0.6	-0.5
O=C(Nc1cccc(C(F)(F)F)c1)Nc1nnc(N2CCCCCC2)s1	-2.5	6.0	0.0	5.2*	-0.7	-3.9
CCc1cc(=O)oc2cc(OC(=O)c3ccco3)ccc12	7.9	-7.0	-0.1	6.8*	-0.1	-2.6
Cc1ccnc(SCc2cc(=O)c(OC(=O)c3cc(Cl)ccc3[N+](=O)[O-])co2)n1	-1.7	2.0	-0.1	14.0*	-1.0	-7.1
OC1(c2cccnc2)CCN(CCOc2ccccc2)CC1	-2.7	-6.9	0.1	-0.4	nt	nt
O=C(Nc1nnc(COc2ccccc2)o1)c1ccccc1	8.8	20.1	0.2	-0.2	nt	nt
COCCCNC(=O)COc1ccc(C)c(C)c1	0.9	5.1	0.7	10.4*	0.1	-14.7
Cc1ccc(NC(=O)C2C3C=CC4(O3)C2C(=O)N(CC2CCCO2)C4C(=O)NC2CCCC(C)C2C)cc1Cl (stereo unspecified)	-6.1	-5.7	0.0	0.0	nt	nt
CCN1CCN(CCCOc2ccc(Cl)c(Cl)c2)CC1	-12.3	28.1	-0.1	1.1	nt	nt
CCOC(=O)COc1ccc(C(=O)Nc2ccc(F)cc2)cc1	12.8	-2.4	0.2	-2.0	nt	nt
COc1ccc(-c2cc3ccc(O)c(CN4CCOCC4)c3oc2=O)cc1	-2.9	7.8	0.2	-1.4	nt	nt
COc1cccn2c(C(=O)N3CCCC3)c(C(F)(F)F)nc12	9.1	2.2	0.3	-0.4	nt	nt
O=C(Cn1cncn1)c1ccc(Cl)cc1	-3.9	-0.5	-0.1	7.8*	-0.6	-2.0
Cc1ccc(NC(=O)COc2cccc3c2CCN(Cc2cccnc2)C3=O)c(C)c1	-2.1	6.5	0.0	5.4*	1.6	4.1
COc1ccc(CCc2nnc(CCC(=O)N3CCSCC3)o2)cc1	-28.4	3.9	-0.1	-1.7	nt	nt
CCCc1ccc(-c2ccc(C(=O)Oc3ccc(F)cc3)cc2)nc1	-18.0	14.2	0.0	1.5	nt	nt
SMILES	TEAD-YAP inh	MITF inh	FBW7 act	GPR151 ag	GPR151 conf act	GPR119 counter
Cn1c(=O)c2c(nc(N)n2Cc2cccc3ccccc23)n(C)c1=O	30.6	-16.0	0.2	3.2	nt	nt
O=C(N/C(=C/c1ccc(Cl)cc1)C(=O)N1CCOCC1)c1ccccc1Br	11.6	10.4	-0.1	6.3*	-1.2	-12.6
COc1cc(C(=O)Nc2ccccc2)c2ccccc2n1	24.4	5.1	0.0	0.1	nt	nt
CC(C)(C)OC(=O)N1CCC[C@@H]1C(=O)Nc1ccc2[nH]ncc2c1	-2.6	19.2	0.0	5.8*	-0.2	-6.0
O=C(CN(Cc1ccccc1)S(=O)(=O)c1ccc(F)cc1)Nc1cccc([N+](=O)[O-])c1	2.9	13.0	0.0	3.5	nt	nt
Cc1ccc(/C(O)=C2\C(=O)C(=O)N(CCN3CCOCC3)C2c2ccc(C)cc2)cc1 (stereo unspecified)	-8.2	-5.6	-0.1	-0.3	nt	nt
COc1ccc(-c2noc(N3CCCC(C(=O)N4CCCc5ccccc54)C3)n2)cc1 (stereo unspecified)	16.9	0.0	0.0	4.0	nt	nt
COC(=O)c1c(C)[nH]c(C(=O)COC(=O)CCc2ccc(OC)c(OC)c2)c1C	4.8	5.8	0.1	5.7*	0.0	3.8
Cc1sc2nc(C(C)C)n3c(=O)n(CCN4CCCC4)nc3c2c1C	8.0	-2.3	-0.4	11.2*	0.1	3.3
CCOC(=O)C1=C(C)N=c2s/c(=C/c3ccc(-c4ccc(Br)cc4)o3)c(=O)n2C1c1ccc(N(C)C)cc1 (stereo unspecified)	6.2	-7.8	0.1	5.5*	0.0	-2.9
Cc1ccc(-n2c(=S)sc3c(=O)n(-c4ccc(F)cc4)c(SCC#N)nc32)c(C)c1	1.9	-11.0	0.0	6.3*	1.5	7.0
Cc1ccc(CCNS(=O)(=O)c2cc3[nH]c(=O)c(=O)[nH]c3cc2C)cc1	4.0	3.4	0.0	0.7	nt	nt
CNS(=O)(=O)c1cccc(C(=O)OCC(=O)c2cc(C)n(Cc3ccco3)c2C)c1	-27.0	-5.0	0.6	-0.8	nt	nt
COc1ccccc1-c1nc2s/c(=C\c3cccc([N+](=O)[O-])c3)c(=O)n2n1	4.5	2.3	0.0	7.8*	0.4	1.2
Cc1cc(C)nc(N2CC(=O)N(C)C2=N)n1	-1.3	-7.8	0.0	5.5*	0.4	3.8
Cc1cccc2sc(NC(=O)/C=C\C(=O)O)nc12	6.3	14.3	0.2	6.8*	-0.3	16.1
CC1(C)CC(=O)C2=C(C1)Nc1ccc3ccccc3c1C2c1ccccc1 (stereo unspecified)	-1.8	6.5	-0.3	-1.5	nt	nt
Cc1cc(Br)ccc1N1C(=O)/C(=C/c2ccc(Br)cc2)C=C1c1ccccc1	0.3	-3.9	-0.1	1.7	nt	nt
Cc1ccc2c(c1)CN(CC(=O)NCc1cc(-c3ccccc3)n[nH]1)CC(C)O2 (stereo unspecified)	-1.6	5.6	0.0	5.2*	0.6	6.6
COC(=O)c1ccc(NS(=O)(=O)c2ccc3c(c2)NC(=O)C(C)C(=O)N3)cc1 (stereo unspecified)	0.8	2.3	0.1	-0.5	nt	nt
Cc1ccc(S(=O)(=O)N(CC(N)=O)Cc2cccc(C)c2)cc1	5.1	6.5	0.3	5.2*	1.6	11.2
O=C(CSc1cn(CC(=O)N2CCOCC2)c2ccccc12)NC1CCCC1	-1.9	-11.9	-0.2	5.4*	0.2	2.6
CCC(C)NC(=O)C1C2C(=O)N(Cc3ccccc3)CC23C=CC1(C)O3 (stereo unspecified)	7.7	9.1	-0.1	8.7*	-0.5	-7.9
NC(=O)C1CCN(c2cc(=O)n(Cc3ccc(F)cc3)c(=O)[nH]2)CC1	2.1	16.3	0.0	0.1	nt	nt
CC(NC(=O)c1cnccn1)c1nc(-c2ccc(Cl)cc2)n[nH]1 (stereo unspecified)	1.8	-1.2	-0.1	8.1*	0.5	12.5

Assay outcomes: PubChem, The Scripps Research Institute Molecular Screening Center
